Bioassay records from PubChem.
Only a selection was taken, and hits are over-represented in it overall.
BL2 CD40 inh: CD40 pathway inhibition in BL2 cells. hit rate 0.94% among 83,000. inhibition, % at 10 µM. BL2 NF-kB luciferase reporter, CD40L-induced, 4 h. AID 1053188;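 active = mean inhibition of at least 50% with a set share of replicates also reaching that level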
Hits are given with their value; i = inactive; [ ] = another dose, or the depositor's remark.

SMILES | BL2 CD40 inh
O=C(O)[C@H]1[C@H](CO)[C@H]2Cn3c(ccc(C4=CCCCC4)c3=O)[C@@H]1N2C(=O)Cc1ccccn1 | i
O=C(O)[C@H]1[C@H](CO)[C@H]2Cn3c(ccc(-c4ccc(F)cc4)c3=O)[C@@H]1N2CC1CCCCC1 | i
C[C@H](CO)N1C[C@H](C)[C@@H](CN(C)C(=O)Oc2ccccc2)OCc2ccccc2-c2c(n(C)c3ccccc23)C1=O | i
N#Cc1c(Br)n(C2OC(CO)C(O)C2O)c2ncnc(N)c12 (stereo not drawn) | 83.3
CC(=O)N1C[C@@H]2C(c3ccccc3)[C@H](C1)N2CC1CC1 (stereo partly drawn) | i
O=C1Nc2cc(Cl)c(Cl)cc2N2CCNCC12 (stereo not drawn) | i
C[C@H]1CN([C@@H](C)CO)C(=O)c2c(c3ccccc3n2C)-c2ccccc2CO[C@H]1CN(C)C(=O)Oc1ccccc1 | i
O=C1CNC[C@H]2[C@@H](c3ccc(Br)cc3)[C@H](CO)N12 | i
COC(=O)[C@H]1[C@H](CO)[C@H]2Cn3c(ccc(C4=CCCCC4)c3=O)[C@@H]1N2CCc1ccccc1 | i
COC(=O)[C@@H]1[C@@H](CO)[C@@H]2Cn3c(ccc(-c4cccc(F)c4)c3=O)[C@H]1N2Cc1ccncc1 | i
C/C=C/c1ccc(C2[C@@H]3CN(C(=O)c4cnccn4)C[C@H]2N3)cc1 (stereo partly drawn) | i
O=C1CNC[C@@H]2[C@H](c3ccc(Br)cc3)[C@H](CO)N12 | i
COC(=O)[C@H]1[C@H](CO)[C@H]2Cn3c(ccc(-c4ccc(F)cc4)c3=O)[C@@H]1N2C(C)=O | i
O=C(Cc1ccncc1)N1CCCCN2[C@H](CO)[C@@H](c3ccc(C#Cc4ccccc4F)cc3)[C@@H]2C1 | i
O=C(O)[C@@H]1[C@@H](CO)[C@@H]2Cn3c(ccc(-c4ccncc4)c3=O)[C@H]1N2C(=O)C1CCCCC1 | i
COc1cccc(-c2ccc([C@H]3[C@@H](CO)N4CCCCN(C(=O)Cc5ccncc5)C[C@H]34)cc2)c1 | i
OC[C@H]1Nc2ccc(C#Cc3cccnc3)cc2[C@H]2NCC[C@H]21 | i
CC1=C(O)C(=O)C=C2C1=CC=C1C2(C)CCC2(C)C3CC(C)(C(=O)O)CCC3(C)CCC12C (stereo not drawn) | 109.7
C/C=C/c1ccc(C2[C@@H]3CN(C(=O)C4CCOCC4)C[C@H]2N3)cc1 (stereo partly drawn) | i
CC(=O)OCC12CC(OC(=O)CC(C)C)C(C)=CC1OC1C(O)C(OC(C)=O)C2(C)C12CO2 (stereo not drawn) | 65.0
C[C@]12CC[C@H](O)C[C@@H]1CC[C@H]1[C@H]3CCC(=O)[C@@]3(C)CC[C@@H]12 | i
COc1ccc2[nH]cc(CCN)c2c1 | i
O=C(Nc1cccc(Cl)c1)OC1CN2CCC1CC2 (stereo not drawn) | i
CC(C)NC(=O)N1C[C@@H]2C(c3ccccc3)[C@H](C1)N2CC1CC1 (stereo partly drawn) | i
CCN(CCCl)c1cc(CN(C)C)cc(NC(=O)c2ccc(C(=O)Nc3cc(CN(C)C)cc(N(CC)CCCl)c3)cc2)c1 | 108
SMILES | BL2 CD40 inh
CCOC(=O)c1ncn2c1C1CCCN1C(=O)c1cc(OC)ccc1-2 (stereo not drawn) | i
COc1ccc(OC(=O)N(C)C[C@@H]2OCc3ccccc3-c3c(n(C)c4ccccc34)C(=O)N([C@@H](C)CO)C[C@@H]2C)cc1 | i
CC(=O)N1C[C@@H]2N[C@H](C1)C2c1ccc(Br)cc1 (stereo partly drawn) | i
c1cc(-c2ccc(C3[C@H]4CNC[C@@H]3N4CC3CC3)cc2)ccn1 (stereo partly drawn) | i
CC(=O)N1C[C@@H]2N[C@H](C1)C2c1ccccc1 (stereo partly drawn) | i
CN1CCC2(c3cccc(O)c3)Cc3nc4ccccc4cc3CC2C1 (stereo not drawn) | i
C[C@H](CO)N1C[C@H](C)[C@H](CN(C)C(=O)Oc2ccccc2)OCc2ccccc2-c2c(n(C)c3ccccc23)C1=O | i
O=C(Cc1ccncc1)N1CCCCN2[C@H](CO)[C@H](c3ccc(C#Cc4ccccc4F)cc3)[C@H]2C1 | i
CCCNC(=O)N1[C@@H]2c3ccc(-c4ccccc4OC)c(=O)n3C[C@H]1[C@H](CO)[C@H]2C(=O)OC | i
Cc1ccc(OC(=O)N(C)C[C@H]2OCc3ccccc3-c3c(n(C)c4ccccc34)C(=O)N([C@@H](C)CO)C[C@@H]2C)cc1 | i
